Test results taken from the supplement of paper PMC8728848.
Only a selection was taken, and the strongest signals are over-represented in it overall.

Assays:
Test in all cases: glycan array binding signal (z-score within array); higher = stronger binding
Conditions in all cases: glycan notation: IUPAC condensed, linker removed
Gal6S(b1-4)Glc6S = molecular target: Gal6S(b1-4)Glc6S
Outline: (§1)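 Glycan array binding is given as a within-array Z-score, which can be read as non-binding when negative. The arrays, 3228 of them, came from the Consortium for Functional Glycomics database and were retained only where the protein sequence was available. Z-scores were averaged across arrays of the same protein sequence at different concentrations or buffers and across linkers.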

Gal6S(b1-4)GlcNAc6S = molecular target: Gal6S(b1-4)GlcNAc6S
Outline: as §1

[1] = molecular target: GalNAc(b1-4)GlcNAc(b1-2)Man(a1-3)[GalNAc(b1-4)GlcNAc(b1-2)Man(a1-6)]Man(b1-4)GlcNAc(b1-4)GlcNAc
Outline: as §1

GlcA(b1-3)GlcNAc = molecular target: GlcA(b1-3)GlcNAc
Outline: as §1

[2] = molecular target: GlcNAc(a1-4)Gal(b1-4)GlcNAc
Outline: as §1

[3] = molecular target: GlcNAc(b1-2)Gal(b1-3)GalNAc
Outline: as §1

[4] = molecular target: GlcNAc(b1-6)Gal(b1-4)GlcNAc
Outline: as §1

[5] = molecular target: Man(a1-2)Man(a1-2)Man(a1-6)[Man(a1-3)]Man
Outline: as §1

[6] = molecular target: Man(a1-3)[Man(a1-6)]Man(a1-6)[Man(a1-3)]Man
Outline: as §1

[7] = molecular target: Neu5Ac(a2-3)Gal(b1-3)GlcNAc(b1-3)Gal(b1-3)GlcNAc
Outline: as §1

[8] = molecular target: Neu5Ac(a2-3)Gal(b1-3)GlcNAc(b1-3)Gal(b1-4)GlcNAc
Outline: as §1

[9] = molecular target: Neu5Ac(a2-3)Gal(b1-3)[Neu5Ac(a2-6)]GlcNAc(b1-3)[Fuc(a1-3)[Gal(b1-4)]GlcNAc(b1-6)]Gal(b1-4)Glc
Outline: as §1

[10] = molecular target: Neu5Ac(a2-3)Gal(b1-4)GlcNAc(b1-2)Man
Outline: as §1

[11] = molecular target: Neu5Ac(a2-3)Gal(b1-4)GlcNAc(b1-3)Gal(b1-4)GlcNAc(b1-3)GalNAc
Outline: as §1

[12] = molecular target: Neu5Ac(a2-3)Gal(b1-4)GlcNAc(b1-3)[Neu5Ac(a2-3)Gal(b1-4)GlcNAc(b1-6)]GalNAc
Outline: as §1

[13] = molecular target: Neu5Ac(a2-3)Gal(b1-4)[Fuc(a1-3)]GlcNAc(b1-3)GalNAc
Outline: as §1

[14] = molecular target: Neu5Ac(a2-6)Gal(b1-4)GlcNAc(b1-2)Man
Outline: as §1

[15] = molecular target: Neu5Ac(a2-6)Gal(b1-4)GlcNAc(b1-2)Man(a1-3)[Gal(b1-4)GlcNAc(b1-2)Man(a1-6)]Man(b1-4)GlcNAc(b1-4)GlcNAc
Outline: as §1

[16] = molecular target: Neu5Ac(a2-6)Gal(b1-4)GlcNAc(b1-3)Gal(b1-4)GlcNAc
Outline: as §1

[17] = molecular target: Neu5Ac(a2-6)Gal(b1-4)GlcNAc(b1-3)Gal(b1-4)GlcNAc(b1-2)Man(a1-3)[Neu5Ac(a2-6)Gal(b1-4)GlcNAc(b1-3)Gal(b1-4)GlcNAc(b1-2)Man(a1-6)]GalNAc
Outline: as §1

[18] = molecular target: Neu5Ac(a2-6)Gal(b1-4)GlcNAc(b1-3)Gal(b1-4)GlcNAc(b1-3)Gal(b1-4)GlcNAc(b1-2)Man(a1-3)[Neu5Ac(a2-6)Gal(b1-4)GlcNAc(b1-3)Gal(b1-4)GlcNAc(b1-3)Gal(b1-4)GlcNAc(b1-2)Man(a1-6)]GalNAc
Outline: as §1

[19] = molecular target: Neu5Ac(a2-6)Gal(b1-4)GlcNAc(b1-3)Gal(b1-4)[Fuc(a1-3)]GlcNAc(b1-3)Gal(b1-4)[Fuc(a1-3)]GlcNAc
Outline: as §1

[20] = molecular target: Neu5Ac9Ac(a2-3)Gal(b1-3)GlcNAc
Outline: as §1

B1: Epa21 (Candida glabrata) (protein)
chain: MGSSHHHHHHSSGLVPRGSHMASTPNIESHPQGCSPVDTSGIKPGLKMDLYRFPITPPGTGCWSWDWLTVTPDFPRSGYWKWPKIAEVDGVVGPLHLDSGHPTCDPLTSVLPHGFNYLQSITTTNFTMVLHGYFVPKQSGKYTFEFKADDALLLNLGAGNAFSCCDYNNSQYNQGEYLAYAIWSKNNQTATLYLEKGIYYPIRVFYHNRCCGAYMDVVYYFNDSPIPNRDFSGLLFSIPDSDSCDANI
glycan array binding signal (z-score) (Gal6S(b1-4)Glc6S): 2.89
glycan array binding signal (z-score) (Gal6S(b1-4)GlcNAc6S): 3.19
glycan array binding signal (z-score) [1]: 0.288
glycan array binding signal (z-score) (GlcA(b1-3)GlcNAc): 0.14
glycan array binding signal (z-score) [2]: -0.35
glycan array binding signal (z-score) [3]: -0.466
glycan array binding signal (z-score) [4]: 0.013
glycan array binding signal (z-score) [5]: -0.531
glycan array binding signal (z-score) [6]: -0.026
glycan array binding signal (z-score) [7]: -0.487
glycan array binding signal (z-score) [8]: -0.39
glycan array binding signal (z-score) [9]: -0.237
glycan array binding signal (z-score) [10]: 2.68
glycan array binding signal (z-score) [11]: 3.03
glycan array binding signal (z-score) [12]: 0.888
glycan array binding signal (z-score) [13]: 1.87
glycan array binding signal (z-score) [14]: -0.212
glycan array binding signal (z-score) [15]: -0.438
glycan array binding signal (z-score) [16]: -0.589
glycan array binding signal (z-score) [17]: 2.55
glycan array binding signal (z-score) [18]: 5.42
glycan array binding signal (z-score) [19]: -0.189
glycan array binding signal (z-score) [20]: -0.318
